# Source: article PMC5540273 (PLoS ONE, 2017)
# System: NEK10
# Conditions: concentration: 1 μM, replicates: in singlicate; n = 1
# 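Further: KINOMEscan kinase panel screen.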
row,SMILES,%Inh [%]
1,Cn1ccc2ncnc(Oc3ccc(NC(=O)Nc4ccncc4)c(Cl)c3)c21,14
2,COc1cc2c(cc1OC[C@@H](O)CO)ncc1c3ccc(C#N)cc3[nH]c21,18
3,Cc1cn2c(=O)cc(N3CCOCC3)nc2n1Cc1cccc(Cl)c1Cl [GSK2334006],10
4,Cn1cc(-c2ccc3c(c2)CCN3C(=O)Cc2ccccc2Cl)c2c(N)ncnc21 [GSK2608885],0
5,NS(=O)(=O)c1cccc(-c2ccc3nccc(-c4cccc(S(N)(=O)=O)c4)c3c2)c1 [GW867253],20
6,Cl.Oc1cccc(Nc2ccnc3cc(-c4ccncc4)ccc23)c1 [GW494601],0
7,[2H]C([2H])(c1cccc(C(F)(F)F)c1C)n1ccn2c(=O)nc(N3CCOCC3)cc12 [GSK2336394],7
8,Cl.Nc1ncnc2occ(-c3ccc(NC(=O)Nc4cc(C(F)(F)F)ccc4F)cc3)c12 [SB-707548],1
9,O=C1NC(=O)C(N2CCc3ccccc32)=C1c1cccc(Cl)c1 [SB-408010],43
10,C[C@@H](Oc1cc(-n2cnc3ccc(NC(=O)NC(C)(C)C)cc32)sc1C(N)=O)c1ccccc1Cl [GSK346294],0
11,O=c1cc(N2CCOCC2)nc2n(Cc3cccc(Cl)c3Cl)c(C3CC3)nn12 [GSK2358994],20
12,CSc1ccc(-c2cc3ncnc(SCC(=O)O)c3s2)cc1,26
13,c1ccc(-c2n[nH]cc2-c2ccnc3ccccc23)nc1 [GW271431],8
14,Cl.Cl.Cl.Fc1ccc(-c2ncn(C3CCNCC3)c2-c2ccnc(Nc3ccccc3)n2)cc1 [SB-238039],0
15,O=C(NCCNc1ccnc(Nc2ccc(F)cc2)n1)c1cc2ccccc2s1 [GSK1379874],7
16,Fc1ccc(-c2ncn(CCCN3CCOCC3)c2-c2cccnc2)cc1 [SB-211743],14
17,Cc1ccc(NC(=O)c2ccnc(N3CCN(C)CC3)c2)cc1-c1ccc(C(=O)NCC2CC2)cc1 [GW775604],0
18,CN1c2ccc(CNc3ccc(F)cc3)cc2-c2c(cnn2C)S1(=O)=O,0
19,CNc1ncnc2[nH]ncc12 [SKF-18355],16
20,COCCNC(=O)c1ccc(-c2cc(C(=O)NC3CC3)cc(F)c2C)cc1 [GW868318],3
21,CCc1ccnc(/C=C/c2n[nH]c3cc(Sc4ccccc4C(=O)NC)ccc23)c1,4
22,CC(C)Oc1ccc2c(-c3ccnc(Nc4ccc(N5CCN(C)CC5)cc4)n3)cnn2n1 [GW696155],97.6
23,c1ccc(-c2cc(-c3c[nH]nc3-c3ccccn3)ccn2)cc1 [GW576604],19
24,Fc1ccc(-c2ncn(CCCN3CCOCC3)c2-c2ccccn2)cc1 [SB-211742],0

# System: NEK11
# Conditions: concentration: 1 μM, replicates: in singlicate; n = 1
row,SMILES,%Inh [%]
1,Cc1cccc(-c2nc(-c3ccc(S(C)(=O)=O)cc3)sc2-c2ccncc2)c1,0
2,Nc1nc(-c2ccc3c(N)n[nH]c3c2)cc(N2CCCC2)n1 [GSK2227430],0
3,NCC(NC(=O)c1cc(-c2cn[nH]c2)c(-c2ccnc3[nH]ccc23)s1)c1ccccc1.O=C(O)C(F)(F)F.O=C(O)C(F)(F)F (stereo not drawn) [GSK1325775],15
4,Cc1c(Cn2c(C)nn3c(=O)cc(N4CCOC(C)C4)nc23)cccc1C(F)(F)F (stereo not drawn) [GSK2344444],0
5,O=C(Nc1cccc(-c2nn3ncccc3c2-c2ccnc(Nc3cccc(C(F)(F)F)c3)n2)c1)c1c(F)cccc1F [GSK299495],19
6,N#Cc1c(N2CCOCC2)sc(-c2ccn[nH]2)c1-c1ccc(Cl)cc1,0
7,CCc1nc(-c2cccc(C)c2)c(-c2ccnc(NCc3ccccc3)c2)s1,0
8,Nc1nccc(-c2c(-c3ccc(F)cc3)ncn2C2CCN(CC(F)(F)F)CC2)n1 [SB-236560],0
9,CC(=O)Nc1ccc(COc2ccc(Nc3ccnc4cc(-c5ccccn5)ccc34)cc2)cc1.Cl [GW440148],0
10,O=C(NCCCN1CCOCC1)c1cccc(Nc2nccc(Nc3ccc(Oc4ccccc4)cc3)n2)c1 [GW663929],13
11,COc1cc2c(cc1OCCN1CCN(C)CC1)ncc1c3ccc(C#N)cc3[nH]c21,0
12,COc1ccc(Nc2ncc(C#N)c(Nc3ccccc3C(N)=O)n2)cc1N1CCN(C)CC1.Cl [GSK1558669],97.5
13,Cn1ccc2ncnc(Oc3ccc(NC(=O)Nc4ccncc4)c(Cl)c3)c21,0
14,COc1cc2c(cc1OC[C@@H](O)CO)ncc1c3ccc(C#N)cc3[nH]c21,0
15,Cc1cn2c(=O)cc(N3CCOCC3)nc2n1Cc1cccc(Cl)c1Cl [GSK2334006],0
16,Cn1cc(-c2ccc3c(c2)CCN3C(=O)Cc2ccccc2Cl)c2c(N)ncnc21 [GSK2608885],0
17,NS(=O)(=O)c1cccc(-c2ccc3nccc(-c4cccc(S(N)(=O)=O)c4)c3c2)c1 [GW867253],8
18,Cl.Oc1cccc(Nc2ccnc3cc(-c4ccncc4)ccc23)c1 [GW494601],49

row,SMILES,%Inh [%]
1,[2H]C([2H])(c1cccc(C(F)(F)F)c1C)n1ccn2c(=O)nc(N3CCOCC3)cc12 [GSK2336394],0
2,Cl.Nc1ncnc2occ(-c3ccc(NC(=O)Nc4cc(C(F)(F)F)ccc4F)cc3)c12 [SB-707548],0
3,O=C1NC(=O)C(N2CCc3ccccc32)=C1c1cccc(Cl)c1 [SB-408010],0
4,C[C@@H](Oc1cc(-n2cnc3ccc(NC(=O)NC(C)(C)C)cc32)sc1C(N)=O)c1ccccc1Cl [GSK346294],0
5,O=c1cc(N2CCOCC2)nc2n(Cc3cccc(Cl)c3Cl)c(C3CC3)nn12 [GSK2358994],0
6,CSc1ccc(-c2cc3ncnc(SCC(=O)O)c3s2)cc1,0
7,c1ccc(-c2n[nH]cc2-c2ccnc3ccccc23)nc1 [GW271431],0
8,Cl.Cl.Cl.Fc1ccc(-c2ncn(C3CCNCC3)c2-c2ccnc(Nc3ccccc3)n2)cc1 [SB-238039],0
9,O=C(NCCNc1ccnc(Nc2ccc(F)cc2)n1)c1cc2ccccc2s1 [GSK1379874],0
10,Fc1ccc(-c2ncn(CCCN3CCOCC3)c2-c2cccnc2)cc1 [SB-211743],0
11,Cc1ccc(NC(=O)c2ccnc(N3CCN(C)CC3)c2)cc1-c1ccc(C(=O)NCC2CC2)cc1 [GW775604],0
12,CN1c2ccc(CNc3ccc(F)cc3)cc2-c2c(cnn2C)S1(=O)=O,0
13,CNc1ncnc2[nH]ncc12 [SKF-18355],0
14,COCCNC(=O)c1ccc(-c2cc(C(=O)NC3CC3)cc(F)c2C)cc1 [GW868318],27
15,CCc1ccnc(/C=C/c2n[nH]c3cc(Sc4ccccc4C(=O)NC)ccc23)c1,0
16,CC(C)Oc1ccc2c(-c3ccnc(Nc4ccc(N5CCN(C)CC5)cc4)n3)cnn2n1 [GW696155],86
17,c1ccc(-c2cc(-c3c[nH]nc3-c3ccccn3)ccn2)cc1 [GW576604],3
18,Fc1ccc(-c2ncn(CCCN3CCOCC3)c2-c2ccccn2)cc1 [SB-211742],0
